Data on 40 compounds can be found in PubChem BioAssay (EPA / NIEHS).

Activity calls are given as the source filed them. Rule for the calls: active = hit-call score of the fitted dose curve at least 0.9, where 1 is the maximum; inactive = score below 0.9.

Read-out in this assay: Bcl-2 (BAX) gene, BAX (gene 581)
The experiment in a line: LTEA_HepaRG_BAX: Life Technologies and Expression Analysis (LTEA) Assay for Bcl-2 (BAX) gene using HepaRG (AID 2283470). Conditions: mRNA level, 48 h; actives raise or lower the signal. The method, then: LTEA_HepaRG is a cell based, multiplexed-readout assay that uses HepaRG, a human liver cell line, with measurements taken at 48 hours after chemical dosing on a 96-well plate.LTEA_HepaRG_BAX is one of 102 assay component(s) measured in the LTEA HepaRG cell culture assay. It is a marker of Cell proliferation, survival, death.Data from the assay component LTEA_HepaRG_BAX was analyzed into 1 endpoint. This assay endpoint, LTEA_HepaRG_BAX, was analyzed with bidirectional fitting relative to DMSO as the negative control and baseline of activity. Using a type of inducible reporter, measures of mRNA induction for gain or loss-of-signal activity can be used to understand regulation of transcription factor activity. To generalize the intended target to other relatable targets, this assay endpoint is annotated to the cell cycle intended target family, where the subfamily is Cell proliferation, survival, death.
A total of 1060 chemcials from the ToxCast library were tested in eight-point concentration-response experiments. Cell culture and cytotoxicity assays were conducted at Thermo Fisher Scientific's Custom Services facility (Madison, WI). A single lot of human HepaRG cells (Thermo Fisher Scientific, Frederick, MD) was used for the cell culture experiments. 96-well format collagen type I coated plates of human HepaRG cells were prepared using established methods. Briefly, cryopreserved HepaRG cells were thawed, plated at a density of approximately 100,000 cells/well in HepaRG Thaw, Plate, and General Purpose media (HPRG770, Thermo Fisher Scientific), and incubated for 48 hours. 0.5% DMSO was selected as vehicle control to balance the requisite need of DMSO in HepaRG cultures to maintain differentiation (for example, baseline metabolism, proportions of hepatocytes vs. cholangiocytes), while enabling further hepatic receptor pathway activation (for example, PXR and CAR) in response to chemical exposure. 48 hours after plating, the culture medium was replaced with HepaRG Serum-Free Incudtion Media. Cells were exposed to each test chemical in duplicate and maintained in CO2 incubators for another 48 hours. Chemical plates were thawed to room temperature and 200x concentrations of treatment groups were prepared. 8-point conentration-reponse curves were made with the highest exposure at 100 uM, followed by half-log dilutions, all in 0.5% DMSO. Each test plate contained variouse controls, induction positive controls (1mM phenobarbital), cytotoxicity positive controls ([…] aflatoxin B1), vehicle controls (0.5% DMSO), and total lysis controls (0.5% DMSO). Cell morphology images were taken using an Essen IncuCyte FLR automated microscope, with six 96-well plates imaged in about 24 minutes. Images were captured and exported and JPEG files. Spent culture media was transfered to black-well plates for the LDH assay, and remaining media was sorted at -80 C for later use. Cells were treated with RLT buffer and frozen until shipped for gene expression analysis. Total RNA was isolated from the cell suspension in 75 uL of Buffer RLT (Qiagen, Germantown, MD 20874) by Quintiles/Expression Analysis (Durham, NC) using a custom isolation procedure. Total RNA from each plate well was transferred to a preamplification plate. Fluidigm's 96.96 Dynamic ArrayTM (Fluidigm, Amsterdam, the Netherlands) technology was used for gene expression analyses by quantitative reverse transcription polymerase chain reaction (qRT-PCR, performed by Quintiles/Expression Analysis, Durham, NC)89. Standard TaqManTM Assays (Applied Biosystems/ThermoFisher Scientific, Foster City, CA) were used to assess the expression of 93 genes selected based on their selectivity and sensitivity to important hepatic receptors known to be modulated by environmental chemicals; importance in human hepatocyte functionality; and hepatotoxicity. […]
Regarding `S=c1[nH]c2ccccc2s1`, the outcome was inactive.
For the compound `O=C1c2c(O)cccc2Cc2cccc(O)c21`, the compound was classed as inactive.
On to `N[C@@H](Cc1c[nH]c2ccccc12)C(=O)O`, for which the compound was classed as inactive.
As to `O=[Si]=O`, the outcome was inactive.
Take `CSc1ccc(Oc2ccc(S(N)(=O)=O)cc2CN(C)C)cc1C`: the outcome was inactive.
For `Cc1cn([C@H]2C=C[C@@H](CO)O2)c(=O)[nH]c1=O`, the call was inactive.
`O=C(O)CN(CC(=O)O)CC(=O)O`: the compound was called inactive.
Regarding `Oc1ccc(O)cc1`, the compound was classed as inactive.
As for `CS(=O)(=O)c1ccc([C@@H](C[C@H]2CCC(=O)C2)C(=O)Nc2cnccn2)cc1Cl`, the AC50 (in general, the midpoint of the concentration-response curve, whichever way the signal moves) is 25.4 µM (active).
Turning to `Cc1cc(SC2=C(O)C[C@@](CCc3ccc(N)cc3)(C(C)C)OC2=O)c(C(C)(C)C)cc1CO`, the compound was classed as inactive.
Consider `O=C(O)c1cccnc1`, for which the result was inactive.
In the case of `O=C1O[C@H]([C@H](O)CO)C(O)=C1O`, the outcome was inactive.
In the case of `CCCCCCCCCC[N+](C)(C)[O-]`, the call was inactive.
On to `CCCCc1nc2cccnc2n1Cc1ccc(-c2ccccc2-c2nnn[nH]2)cc1`, for which the outcome was inactive.
Regarding `CC(C)(C)c1ccccc1`, the compound was called inactive.
With `CC(C)c1cccc(C(C)C)c1NC(=O)NS(=O)(=O)c1cc(C(C)(C)O)co1`, the result was inactive.
On to `CC(C)OC(=O)C(C)(C)Oc1ccc(C(=O)c2ccc(Cl)cc2)cc1`, for which the call was inactive.
Regarding `CC1(C)C(=O)NC(=O)N1CO`, the call was inactive.
Still for that read-out and setting: for `CC(=O)O` the value was “inactive”; for `c1ccc2occc2c1`, “inactive”; for `O=NO`, “inactive”.
Take `CCCCC(CC)COC(=O)CCCCCCCC(=O)OCC(CC)CCCC` (stereo not given): the outcome was inactive.
Regarding `CCOCCOCCO`, the outcome was inactive.
As for `CCN(CC)CCOc1ccc(C(=C(Cl)c2ccccc2)c2ccccc2)cc1`, the compound was called inactive.
The same measure, in the same setting: for `Cc1occc(=O)c1O` the value was “inactive”; for `O=C(O)c1[nH]n(-c2ccc(S(=O)(=O)O)cc2)c(=O)c1N=Nc1ccc(S(=O)(=O)O)cc1`, “inactive”.
On to `CCCCCCC(C=O)=Cc1ccccc1`, for which the compound was classed as inactive.
Consider `CCCCC(CC)CO` (stereo not given), for which the result was inactive.
Take `COC(=O)[C@H]1[C@H]2C[C@@H]3c4[nH]c5cc(OC)ccc5c4CCN3C[C@H]2C[C@@H](OC(=O)c2cc(OC)c(OC)c(OC)c2)[C@@H]1OC`: the outcome was inactive.
Consider `CCCCCCCCCCCCCCCCO`, for which the compound was classed as inactive.
As to `CC(C)COC(=O)CCCCC(=O)OCC(C)C`, the result was inactive.
Same read-out and setting: in the case of `Cc1ccc(C(C)(C)C)c(O)c1` it was “inactive”; in that of `CN(C)CCCN(C)CCCN(C)C`, “inactive”; in that of `O=C(N[C@@H](c1ccccc1)[C@@H]1CCCCN1)c1cccc(C(F)(F)F)c1Cl`, “inactive”.
As to `OCC(CO)n1cnc(-c2ccc(F)cc2)c1-c1ccnc(Oc2ccccc2)n1`, the compound was called inactive.
On the same count and under the same terms, for `O=C(NS(=O)(=O)/C=C/c1cccs1)c1ccc(F)cc1Br` the value was “inactive”; for `O=C1OC(c2ccc(O)cc2)(c2ccc(O)cc2)c2ccccc21`, “inactive”; for `C#CC(O)C(CC)CCCC` (stereo not given), “inactive”.
For `NC(=Nc1ccccc1)Nc1ccccc1`, the result was inactive.
Take `O=C1NC(=O)C(c2ccccc2)(c2ccccc2)N1`: the compound was classed as inactive.
